Measurements published in PubChem BioAssay AID624296 (National Center for Advancing Translational Sciences (NCATS), 2012).
Among all 350,000 compounds or so, about 9,900 (2.8%) were called active. Another 15% or so got no clear call; they are omitted. This is one part of a sample in which actives are shown more often than they occur. Unmarked numbers belong to inactive results. Calls come from the whole dose curve; as a rule, active = well fitted activation curve with a large enough effect; inconclusive = small, poorly fitted or top-dose-only effect; inactive = no such curve, though single readings can be large or run the other way.

assay: A quantitative high throughput screen for small molecules that induce DNA re-replication in MCF 10a normal breast cells.; note: nearly all actives have a fitted effect of over 50% in size; for activity, positive = re-replication: % of control where 0% means no effect; settings: MCF 10A DNA re-replication, Hoechst nuclear intensity, 48 h; series mostly up to 46.1 µM; activity, positive = re-replication: at the top concentration
Potency is the fitted concentration of half-maximal effect.

Going from COc1cc(OC)cc(-c2c(-c3ccc(F)cc3)c3cc(-c4ccc5cc[nH]c5c4)ccc3n2C)c1 to COc1ccc2c(c1)c(=Cc1ccc(N(C)C)cc1)c1cc(-c3ccccc3)[n+](C)n12, the “activity, positive = re-replication” value falls from 3.2% to -16.6%.

Going from CC1Sc2ccc(C(=O)NCc3ccccc3Cl)cc2NC1=O (centres undefined) to COc1ccc(C(=O)NCc2ccccc2C)cc1S(=O)(=O)NC1CCCC1, the “activity, positive = re-replication” value rises from -4.42% to -4.4%.

Compared with O=c1ccn([C@@H]2O[C@H](CNS(=O)(=O)c3cc4ccccc4s3)[C@@H](O)[C@H]2O)c(=O)[nH]1, C[C@H]1CN([C@@H](C)CO)C(=O)Cc2cc(NC(=O)Cc3ccccc3)ccc2O[C@H]1CN(C)S(=O)(=O)c1cccs1 is higher in “activity, positive = re-replication” value: -3.12% for the first, 5.07% for the second.

First: Cc1cc(C)c(C=NNc2nc3c([nH]2)c(=O)n(C)c(=O)n3C)c(C)c1
Second: Cc1nn(Cc2ccccc2)c(C)c1C(=O)NCCN1C(=O)S/C(=C\c2ccc(F)cc2)C1=O
The “activity, positive = re-replication” value of the first is lower: -1.32% for the first, 5.89% for the second.

Compared with CCOC(=O)N/N=C/c1cn(Cc2ccccc2Cl)c2ccccc12, COc1ccccc1CNC(=O)COC(=O)c1cccs1 is lower in “activity, positive = re-replication” value: 3.11% for the first, -5.75% for the second.

Compared with N#CCC(=O)N/N=C/c1ccc(SCC(=O)Nc2ccccc2)o1, CN=C(Nc1cccc(S(=O)(=O)N2CCOCC2)c1)c1ccccc1 is higher in “activity, positive = re-replication” value: -2.9% for the first, -0.997% for the second.

Going from CC1CCCC(NC(=O)c2cc(S(=O)(=O)N3CCCCC3)ccc2Cl)C1C (centres undefined) to O=C(COC(=O)COc1ccccc1F)Nc1cccc(S(=O)(=O)N2CCCCC2)c1, the “activity, positive = re-replication” value falls from -4.65% to -4.89%.

Going from c1cncc(-c2nnc3n2C2(CCCCC2)Cc2ccccc2-3)c1 to CN(c1ccc2nc3ccccc3c(=O)n2n1)C1CCCCC1, the “activity, positive = re-replication” value falls from 1.24% to -2.71%.

Going from CC(C)C[C@H]1CN([C@@H](CC(C)C)CN2CCC[C@@H]2CN2C(=O)C(=O)NC[C@@H]2Cc2ccccc2)C(=O)C(=O)N1CCc1ccccc1 to C[C@H](CO)N1C[C@H](C)[C@@H](CN(C)Cc2ccc(-c3ccccc3)cc2)Oc2ccc(NC(=O)Cn3cnnn3)cc2C1=O, the “activity, positive = re-replication” value falls from 17.4% to 4.97%.

Compared with CCN(CC)S(=O)(=O)c1ccc(Cl)c(NC(=O)c2ccncc2)c1, O=C(Nc1nnc(SCc2c(Cl)cccc2Cl)s1)c1cccc([N+](=O)[O-])c1 is higher in “activity, positive = re-replication” value: 0.731% for the first, 21% for the second.

Compared with Cc1cccc(NC(=O)c2cccnc2Cl)n1, Cc1cc(NC(=O)c2cc3ccccc3o2)no1 is higher in “activity, positive = re-replication” value: -3.66% for the first, 1.92% for the second.

Compared with O=C(NOCc1ccccc1)c1cccc([N+](=O)[O-])c1, O=C(NCCN1CCOCC1)/C(=C/c1ccc(F)cc1)NC(=O)c1ccccc1 is lower in “activity, positive = re-replication” value: 1.13% for the first, -3.22% for the second.

First: O=C(Nc1nc2c(F)cc(F)cc2s1)C1COc2ccccc2O1 (centres undefined)
Second: O=C(Nc1nc(-c2ccncc2)cs1)C1COc2ccccc2O1 (centres undefined)
The “activity, positive = re-replication” value of the first is higher: 5% for the first, 3.86% for the second.

Compared with O=C(Nc1nnc(CCc2ccccc2)s1)C1CCCO1 (centres undefined), CCc1nnc(NC(=O)CCCSc2nc3ccccc3[nH]2)s1 is higher in “activity, positive = re-replication” value: -6.69% for the first, 0.183% for the second.

Going from O=C(O)/C=C/c1ccc2c(c1)OCCO2 to O=C(N/N=C/c1ccc2c(c1)OCO2)C(=O)N1CCCC1, the “activity, positive = re-replication” value rises from 13.8% to 14.4%.

Going from O=C(COC(=O)c1cc[n+]([O-])cc1)Nc1ccc(Cl)c(C(F)(F)F)c1 to CCOc1cccc2cc(C(=O)OCC(=O)Nc3c(C)cccc3CC)c(=O)oc12, the “activity, positive = re-replication” value falls from 23.8% to -4.55%.

Going from CCOc1ccc(CCNC(=O)COC(=O)C2CCN(S(=O)(=O)c3ccccc3)CC2)cc1OCC to O=C(NCCCN1CCOCC1)c1ccc2c(c1)N(Cc1cccc(F)c1)C(=O)c1ccccc1S2, the “activity, positive = re-replication” value rises from -3.91% to -2.53%.

Compared with CCN1CCN(CCNC(=O)c2ccc3c(c2)NC(=O)/C(=C\c2ccc(OC)c(OC)c2)S3)CC1, COc1ccc([C@H]2CC(=O)C=C(c3ccc(OC(F)(F)F)cc3)C2)cc1OC is higher in “activity, positive = re-replication” value: 1.79% for the first, 6.41% for the second.

Compared with Cn1nnnc1SCC(=O)Nc1sccc1C(N)=O, O=C(CSc1nc2ccccc2[nH]1)Nc1nc(-c2ccccc2)c(-c2ccccc2)o1 is lower in “activity, positive = re-replication” value: 0.751% for the first, 0.359% for the second.

For O=C1CC(C(=O)O)NC(=S)N1 (centres undefined), the “activity, positive = re-replication” value was -28.6%.

In the case of COc1ccc2sc(-c3ccc(N(C)C)cc3)c(-c3ccc4cc[nH]c4c3)c2c1, the Potency is reported as 16.4 µM (active).
In the case of N#CCC(=O)N/N=C/c1cn(Cc2ccc3ccccc3c2)c2ccccc12, the Potency is reported as 10.3 µM (active).
With O=c1c2ccccc2nc2n1C1(CCCCC1)Cc1ccccc1-2 the Potency was 18.4 µM (active).
For CCN(CC)S(=O)(=O)c1ccc(NC(=O)c2cccnc2Cl)c(NC(=O)c2cccnc2Cl)c1, the Potency was 18.4 µM (active).
For O=C(Nc1nnc(SCc2c(Cl)cccc2Cl)s1)C1CCCO1 (centres undefined), the Potency was 11.6 µM (active).
For O=C(Nc1nnc(SCc2ccc(Cl)cc2Cl)s1)C1COc2ccccc2O1 (centres undefined), the Potency was 18.4 µM (active).
With O=C1/C(=C/c2ccc3c(c2)OCO3)CCC/C1=C\c1ccc2c(c1)OCO2 the Potency was 14.6 µM (active).
With CCN1CCN(CCNC(=O)c2ccc(/C=C3/Sc4ccccc4N(Cc4cccc(C)c4)C3=O)cc2)CC1 the Potency was 6.51 µM (active).
In the case of O=C(NCCN1CCOCC1)c1ccc(/C=C2\Sc3ccccc3N(Cc3ccc(F)cc3)C2=O)cc1, the Potency is reported as 18.4 µM (active).
With CCC(C)N1C(=O)S/C(=C/c2ccc(Sc3nc4ccccc4[nH]3)o2)C1=O (centres undefined) the Potency was 8.2 µM (active).
